This is one part of a sample in which hits are shown more often than they occur.
FECH block: human FECH heme synthesis enzyme inhibition; calls only at 10 µM (by protocol); P22830; purified FECH, Ni-mesoporphyrin absorbance 550 nm; AID 1671448; 20,000 tested, 3.3% active;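 active means enzyme reaction rate more than 3 SD below the solvent-only control wells on the same plate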;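 further: lower slope than DMSO wells means FECH inhibition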
Target sequence (P22830 whole entry, looked up): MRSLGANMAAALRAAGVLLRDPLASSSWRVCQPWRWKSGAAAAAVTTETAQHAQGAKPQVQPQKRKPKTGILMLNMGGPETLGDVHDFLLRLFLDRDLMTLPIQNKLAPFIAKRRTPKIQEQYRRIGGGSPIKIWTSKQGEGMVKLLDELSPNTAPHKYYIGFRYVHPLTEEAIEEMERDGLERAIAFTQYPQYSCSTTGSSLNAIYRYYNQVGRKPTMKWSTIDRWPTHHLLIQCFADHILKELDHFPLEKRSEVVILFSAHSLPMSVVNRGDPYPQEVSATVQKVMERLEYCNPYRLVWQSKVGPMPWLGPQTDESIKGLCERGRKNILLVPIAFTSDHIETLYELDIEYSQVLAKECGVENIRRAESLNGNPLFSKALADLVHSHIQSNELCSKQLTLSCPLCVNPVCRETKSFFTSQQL
* marks the source's active call; other numbers are inactive results; i = inactive; + = active, no number.

SMILES	FECH block
Fc1cccc(F)c1CCC1CCCN(Cc2cscn2)C1 (stereo not given)	i
CCOC(=O)c1cc(S(=O)(=O)Nc2ccc(S(N)(=O)=O)cc2)c(C)n1C	i
Cc1cc(C)c(CN2CCCN(Cc3ccccc3)S2(=O)=O)c(C)c1	+
Cc1cc(N2CCCCC2)nc(N2CCN(S(=O)(=O)c3cc(C)c(C)cc3C)CC2)n1	i
COc1ccc(OC)c(-c2nc3ccccc3nc2C)c1	i
Cn1c(=O)n(CCOc2ccc(F)cc2)c(=O)c2cnc(-c3ccc(Cl)cc3)nc21	i
CCCc1cc(=O)n2[nH]c(CNc3ccc(F)cc3)nc2n1	+
COCCNC(=O)C1(C)Cn2c(cc3ccsc32)C(=O)N1c1ccc(OC)c(OC)c1 (stereo not given)	i
CCN(CC)S(=O)(=O)N1CCC(C(=O)Nc2ccc3sc(NC(=O)C(C)C)nc3c2)CC1	i
Cc1cccc(C(C(=O)NCc2cnc(C)cn2)N(C)C)c1 (stereo not given)	i
O=C(Nc1nc2n(n1)C(c1ccc(F)cc1)C=C(c1ccc(Cl)cc1)N2)c1ccc(F)cc1 (stereo not given)	i
CN(Cc1n[nH]c(=O)n1Cc1cccs1)S(C)(=O)=O	i
Cn1ccc2c(-c3cccc(O)c3)ccnc21	i
Cc1ccc2nc(CCCNC(=O)c3ccc(C4CCCO4)s3)oc2c1 (stereo not given)	i
COCCNC(=O)c1[nH]cnc1C(=O)NC1CCCCC1	i
O=C(c1ccc(Oc2ccccc2)cc1)C1CCCN(CCn2cncn2)C1 (stereo not given)	i
COc1ccc(-c2c(C)n[nH]c2C)cn1	i
O=C(CC1CCN(S(=O)(=O)c2ccccc2)CC1)NCCN1CCN(Cc2ccccc2)CC1	i
Cc1ccc(C2=CC(c3ccc(Cl)cc3)n3nc(NC(=O)CCc4ccccc4)nc3N2)cc1 (stereo not given)	i
CCS(=O)(=O)N1CCC2(CCCN(CCc3ccccc3)C2)C1 (stereo not given)	i
CCOC(=O)c1cc2n(n1)CC(C)(C(=O)NCCC(C)C)N(c1ccc(Cl)cc1)C2=O (stereo not given)	i
COc1ccccc1CNC(=O)c1[nH]cnc1C(=O)NC1CCc2ccccc21 (stereo not given)	+
CCN1C(SCC(=O)Nc2cccc(C)c2C)=NS(=O)(=O)c2ccccc21	+
CCOC(=O)c1ccc(NC(=O)N2CCC(n3cnc4cccnc43)CC2)cc1	i
O=C1c2cccnc2CN1C(CCn1cncn1)c1ccccc1 (stereo not given)	i
SMILES	FECH block
CCCCOc1ccc(CNC(=O)CN2C(=O)c3cccnc3Sc3ccccc32)cc1	+
CC(C)CCNC(=O)Cn1c(=O)n(CC2CCC(C(=O)N3CCCC3)CC2)c(=O)c2sccc21 (stereo not given)	i
OCCNc1nc(Nc2ccc(Cl)cc2)c2cnn(-c3ccccc3)c2n1	i
CCN(CC)c1ncc(NS(=O)(=O)c2cccc(Cl)c2C)cc1C(=O)O	i
CCN1C(SCC(=O)Nc2ccc(Cl)cc2F)=NS(=O)(=O)c2ccccc21	+
C=CCC(=O)N(CCCC)Cc1ccccc1F	i
COc1cccc(Cn2c(CNC(=O)c3ccc(OC)cc3OC)nc3cccnc32)c1	+
CCOc1ccc(Nc2nc(N(CC)CC)nc3c2cnn3-c2ccccc2)cc1	i
Cn1c(CNS(=O)(=O)c2ccc(C(C)(C)C)cc2)nc2cccnc21	i
CCCc1cc(Sc2ccc(NC(=O)Nc3ccc(Cl)cc3)cc2)n2ncnc2n1	i
CCCC(=O)N(Cc1nc2nc(C)cc(C)n2n1)c1ccccc1	+
Cc1ccn2c(=O)cc(COc3cccc(NC(=O)C(C)C)c3)nc2c1	+
Cc1ccc(N2C(=O)CCS2(=O)=O)cc1S(=O)(=O)N1CCCc2ccccc21	i
Cc1cc(N2CCCC2)nc(N2CCN(S(=O)(=O)c3cccc(Cl)c3)CC2)n1	i
COc1cc(OC)cc(C(=O)Nc2ccccc2Sc2c(C)c(C)nc3ncnn23)c1	+
CCC1=C(c2ccc(OC)cc2)S(=O)(=O)N(CC(=O)Nc2c(C)cccc2CC)C1=O	i
CCn1ccnc1-c1c(-c2ccccc2)ncn1CCN1CCCCC1CO (stereo not given)	i
CC(=O)Nc1ccc(S(=O)(=O)NCc2nc3cccnc3n2C)cc1	i
CCc1ccc(-n2c(CN3CCN(S(=O)(=O)c4ccccc4C)CC3)nc3cccnc32)cc1	i
CCN(CC)S(=O)(=O)c1cc(C(=O)N2CCCC2)cs1	i
Cc1ccc(Cl)cc1NC(=O)NCCc1nc2cccnc2n1C1CCCCC1	i
Cc1ccc(C2=CC(c3ccccc3Cl)n3nc(NC(=O)c4cccnc4)nc3N2)cc1 (stereo not given)	+
O=c1cc(CNc2cccc(Cl)c2)nc2nc(NCc3ccccc3)[nH]n12	i
CCc1nc2nc(C)c(NC(=O)Nc3cccc(F)c3)c(=O)n2[nH]1	i
Cc1nc(N2CCC(C(O)CC(C)C)CC2)c2ccsc2n1 (stereo not given)	i
SMILES	FECH block
Cc1cccc(NC(=O)c2ccc(CNc3nc4nc(C)cc(=O)n4[nH]3)cc2)c1	i
Cc1cc(NC(=O)CC(C)(C)C)n(-c2ncnc3c2cnn3-c2cccc(Cl)c2)n1	i
COc1ccccc1CNC(=O)c1[nH]cnc1C(=O)NCC1CC1	i
Fc1ccc(CCC2CCCN(CCCn3cnnn3)C2)c(F)c1 (stereo not given)	+
Cc1cc(Sc2ccc(NC(=O)Nc3ccc(F)cc3F)cc2)n2ncnc2n1	i
Cc1ccccc1NS(=O)(=O)c1cc(N2C(=O)CCS2(=O)=O)ccc1C	+
CN(CC1COCCO1)C(=O)c1nccc2ccccc12 (stereo not given)	+
CC(Oc1cccc(-c2cccc3cnccc23)c1)C(N)=O (stereo not given)	i
Cc1ccc(CN2CCCN(CC(=O)Nc3ccc(C)cc3C)S2(=O)=O)cc1	i
COC(=O)C1CCN(S(=O)(=O)c2ccc(N3C(=O)CCS3(=O)=O)cc2)CC1	i
Cc1ccc(N2C(=O)CCS2(=O)=O)cc1S(=O)(=O)Nc1cccc(C)c1C	i
O=C(CN1C(=O)c2ccccc2S1(=O)=O)NCc1ccc2c(c1)OCO2	i
CO[C@H]1COC[C@@H]1n1cnc(-c2ccccc2)c1-c1ccc2occc2c1	i
CC(NC(=O)c1cccc(Cn2cccn2)c1)c1nnc2n1CCNCC2 (stereo not given)	i
Cc1cccc(N2C(=O)N(Cc3ccc(C)c(C)c3)c3ccccc3S2(=O)=O)c1	+
Cc1nn(-c2ccc(F)cc2)c(C)c1CNC(C)Cn1ccnc1 (stereo not given)	i
Cc1nc(N(C)C)nc(NCCc2nc(-c3ccncc3)n[nH]2)c1C	i
Cc1ccc(NC(=O)CN2C(=O)CN(C)C(=O)c3ccccc32)cc1C	i
CCc1ccc(NC(=O)Nc2ccc(Sc3c(CC)c(C)nc4ncnn34)cc2)cc1	i
COc1ccc(Nc2nc(NCC3CCCO3)nc3c2cnn3-c2ccccc2)cc1 (stereo not given)	i
Cc1ccc(C2=CC(c3ccccc3Cl)n3nc(NC(=O)c4ccccc4)nc3N2)cc1 (stereo not given)	i
CCC(C)N(CCNC(=O)C1CCN(c2ncnc3c2nc2n3CCCCC2)CC1)Cc1ccco1 (stereo not given)	i
CCc1nc(OCC(=O)NCc2ccccn2)c2c(-c3ccc(F)cc3)noc2n1	i
Cc1cc(C)cc(-n2c(CN3CCN(S(=O)(=O)c4ccccc4)CC3)nc3cccnc32)c1	i
CCCc1c(C)nc2ncnn2c1Sc1ccc(NC(=O)Nc2ccc(F)cc2)cc1	i
CCc1ccccc1NCc1nc2nc3c(c(=O)n2[nH]1)CCC3	+
Cc1cc(Nc2cccc(C(F)(F)F)c2)n2nc(-c3cccnc3)nc2n1	i
COc1ccc(OC)c(S(=O)(=O)NCCn2c(-c3ccc(C)cc3)nc3cccnc32)c1	i
O=C(CN1CCN(Cc2ccc(F)cc2)S1(=O)=O)NCc1ccccc1	i

High-throughput results (PubChem BioAssay)
